Several values for one entry are separate records, joined by “and”; a condition that tells them apart may be missing. Equal values may be shown once. Inconclusive results are not listed. Entries that show only a call come without a potency. Where a structure was tested more than once in an assay, its records may differ in their call. Activity calls are given as the source filed them. Calls come from the whole dose curve; as a rule, active = well fitted curve in the direction sought with a large enough effect in the repeat runs; inconclusive = weak or mixed curves; inactive = no such curve, though single readings can be large; an effect the other way counts as inactive or inconclusive.
Key:
[1] = Caspase-3/7 induction in HepG2 cells by small molecules, qHTS assay (AID 1346978); note: nearly all actives have a fitted effect of over 15% in size
Outline: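 Wild-type HepG2 cells, 2,000/well, settled 5 hr at 37 C and 5% CO2, then compound-treated for 17 hr; caspase-3/7 activity read by luminescent Caspase-Glo 3/7 after 30 min at room temperature.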

[2] = Caspase-3/7 induction in CHO-K1 cells by small molecules, qHTS cell viability counter screen (AID 1346979); note: nearly all actives have a fitted effect of over 35% in size; note: potency is the fitted concentration of half-maximal effect
Outline: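 Wild-type CHO-K1 cells (1,500/well) treated with compound after 5 h plating; after 16 h at 37C, viability read as CellTiter-Fluor fluorescence following 1 h reagent incubation, in the same wells as the caspase read.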

[3] = Caspase-3/7 induction in CHO-K1 cells by small molecules, qHTS assay (AID 1346980); note: nearly all actives have a fitted effect of over 15% in size
Outline: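 Wild-type CHO-K1 cells exposed to compounds for 17hr at 37 C, 5% CO2. Caspase-3/7 activity then measured by Caspase-Glo 3/7 luminescence after 30min at room temperature.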

[4] = Caspase-3/7 induction in HepG2 cells by small molecules, qHTS cell viability counter screen (AID 1346981); note: nearly all actives have a fitted effect of over 30% in size; note: potency is the fitted concentration of half-maximal effect
Outline: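 HepG2, WT, 2,000 cells/well; 5 hr pre-incubation 37 C/5% CO2; compound pin-transferred from DMSO; 16 hr exposure; CellTiter-Fluor, 1 hr; fluorescence read.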

[5] = target: Nuclear receptor subfamily 1 group I member 2 (Homo sapiens) (UniProt O75469); assay: Human pregnane X receptor (PXR) small molecule agonists, qHTS assay (AID 1346982); note: nearly all actives have a fitted effect of over 35% in size; note: potency is the fitted concentration of half-maximal effect
Nuclear receptor subfamily 1 group I member 2 (Homo sapiens), sequence (O75469 whole entry, looked up): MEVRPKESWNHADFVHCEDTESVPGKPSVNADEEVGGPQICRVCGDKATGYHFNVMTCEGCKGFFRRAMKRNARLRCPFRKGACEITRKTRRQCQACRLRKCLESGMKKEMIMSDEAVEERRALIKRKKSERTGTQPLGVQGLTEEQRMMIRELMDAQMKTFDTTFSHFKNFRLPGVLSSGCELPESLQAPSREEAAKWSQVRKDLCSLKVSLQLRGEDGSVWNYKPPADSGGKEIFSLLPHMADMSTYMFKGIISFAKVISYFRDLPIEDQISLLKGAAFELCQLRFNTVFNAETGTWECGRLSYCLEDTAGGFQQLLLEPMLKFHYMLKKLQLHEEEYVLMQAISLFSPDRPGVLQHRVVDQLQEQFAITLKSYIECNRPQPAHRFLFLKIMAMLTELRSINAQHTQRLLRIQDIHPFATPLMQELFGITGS
Outline: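 Luciferase signal from ONE-Glo (30 min, room temperature) measured activation of hPXR-driven CYP3A4 reporter expression in PXR-Luc HepG2 cells treated with compounds for 24 hr at 37 C.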

[6] = target: Cytochrome P450 2D6 (Homo sapiens) (UniProt P10635); assay: Cytochrome P450 Family 2 Subfamily D Member 6 (CYP2D6) small molecule antagonists: luciferase reporter qHTS assay (AID 1671196); note: nearly all actives have a fitted effect of over 50% in size; note: potency is the fitted concentration of half-maximal effect
Cytochrome P450 2D6 (Homo sapiens), sequence (P10635 whole entry, looked up): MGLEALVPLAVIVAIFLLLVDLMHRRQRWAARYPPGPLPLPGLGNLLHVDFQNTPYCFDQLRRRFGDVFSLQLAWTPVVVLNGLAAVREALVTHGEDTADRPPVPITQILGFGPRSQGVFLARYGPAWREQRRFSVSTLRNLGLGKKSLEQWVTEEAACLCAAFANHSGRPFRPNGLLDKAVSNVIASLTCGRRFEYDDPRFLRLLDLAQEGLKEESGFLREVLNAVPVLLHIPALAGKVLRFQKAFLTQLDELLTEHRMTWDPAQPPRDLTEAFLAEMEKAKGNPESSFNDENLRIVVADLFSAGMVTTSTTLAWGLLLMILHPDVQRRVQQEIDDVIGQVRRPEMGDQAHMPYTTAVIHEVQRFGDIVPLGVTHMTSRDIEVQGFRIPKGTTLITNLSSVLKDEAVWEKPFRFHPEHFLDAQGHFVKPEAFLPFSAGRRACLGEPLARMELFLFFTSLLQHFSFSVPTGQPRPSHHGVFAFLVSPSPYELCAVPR
Outline: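 Read-out is luminescence from luciferin formed by CYP2D6 turnover of a proluciferin substrate, recorded as relative luminescence units. Reactions ran 1 h at room temperature after NADPH regeneration solution was added.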

[7] = target: Cytochrome P450 2C19 (Homo sapiens) (UniProt P33261); assay: Cytochrome P450 Family 2 Subfamily C Member 19 (CYP2C19) small molecule antagonists: luciferase reporter qHTS assay (AID 1671197); note: nearly all actives have a fitted effect of over 65% in size; note: potency is the fitted concentration of half-maximal effect
Cytochrome P450 2C19 (Homo sapiens), sequence (P33261 whole entry, looked up): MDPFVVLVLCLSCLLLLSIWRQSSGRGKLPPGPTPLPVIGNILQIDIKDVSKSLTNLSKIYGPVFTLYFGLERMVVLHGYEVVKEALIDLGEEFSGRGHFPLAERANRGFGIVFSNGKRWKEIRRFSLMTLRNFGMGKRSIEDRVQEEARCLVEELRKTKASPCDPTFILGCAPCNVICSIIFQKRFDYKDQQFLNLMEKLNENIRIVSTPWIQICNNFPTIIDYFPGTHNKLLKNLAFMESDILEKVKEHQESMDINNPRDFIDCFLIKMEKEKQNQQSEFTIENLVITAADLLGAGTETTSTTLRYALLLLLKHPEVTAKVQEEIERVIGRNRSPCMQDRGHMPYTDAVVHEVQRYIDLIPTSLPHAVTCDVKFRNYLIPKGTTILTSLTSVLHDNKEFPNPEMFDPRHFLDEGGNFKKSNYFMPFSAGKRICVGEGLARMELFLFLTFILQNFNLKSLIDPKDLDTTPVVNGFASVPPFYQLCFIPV
Outline: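 P450-Glo CYP2C19 system: enzyme-substrate mix with compound 10 min at room temperature, then NADPH regeneration solution, 1 h at 37C. Proluciferin-to-luciferin conversion detected by luminescence after 20 min with detection reagent; ketoconazole as positive control.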

[8] = target: Cytochrome P450 1A2 (Homo sapiens) (UniProt P05177); assay: Cytochrome P450 Family 1 Subfamily A Member 2 (CYP1A2) small molecule antagonists: luciferase reporter qHTS assay (AID 1671199); note: nearly all actives have a fitted effect of over 50% in size; note: potency is the fitted concentration of half-maximal effect
Cytochrome P450 1A2 (Homo sapiens), sequence (P05177 whole entry, looked up): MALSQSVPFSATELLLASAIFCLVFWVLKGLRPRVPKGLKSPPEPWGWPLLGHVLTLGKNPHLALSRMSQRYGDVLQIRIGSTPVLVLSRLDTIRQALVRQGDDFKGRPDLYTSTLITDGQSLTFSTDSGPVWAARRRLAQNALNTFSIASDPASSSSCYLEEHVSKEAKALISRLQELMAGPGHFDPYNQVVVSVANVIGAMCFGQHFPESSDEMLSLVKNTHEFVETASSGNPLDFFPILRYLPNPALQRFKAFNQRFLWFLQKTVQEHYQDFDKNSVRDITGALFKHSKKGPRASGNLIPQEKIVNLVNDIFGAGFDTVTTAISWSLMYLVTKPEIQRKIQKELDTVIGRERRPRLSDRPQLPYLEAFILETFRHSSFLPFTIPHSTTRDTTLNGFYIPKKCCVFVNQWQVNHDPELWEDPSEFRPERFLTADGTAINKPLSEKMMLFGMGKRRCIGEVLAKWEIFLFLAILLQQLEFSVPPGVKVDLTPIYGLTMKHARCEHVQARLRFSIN
Outline: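 P450-Glo CYP1A2, 1536-well qHTS: enzyme/proluciferin substrate + cpd (DMSO), 10 min RT; NADPH regen, 1 h RT; detection reagent, 20 min; luminescence, RLU.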

[9] = target: Voltage-gated inwardly rectifying potassium channel KCNH2 (Homo sapiens) (UniProt Q12809); assay: Human Ether-a-go-go-Related Gene (hERG) channel small molecule antagonists: fluorescence cell-based qHTS assay (AID 1671200); note: nearly all actives have a fitted effect of over 50% in size; note: potency is the fitted concentration of half-maximal effect
Voltage-gated inwardly rectifying potassium channel KCNH2 (Homo sapiens), sequence (Q12809 whole entry, looked up): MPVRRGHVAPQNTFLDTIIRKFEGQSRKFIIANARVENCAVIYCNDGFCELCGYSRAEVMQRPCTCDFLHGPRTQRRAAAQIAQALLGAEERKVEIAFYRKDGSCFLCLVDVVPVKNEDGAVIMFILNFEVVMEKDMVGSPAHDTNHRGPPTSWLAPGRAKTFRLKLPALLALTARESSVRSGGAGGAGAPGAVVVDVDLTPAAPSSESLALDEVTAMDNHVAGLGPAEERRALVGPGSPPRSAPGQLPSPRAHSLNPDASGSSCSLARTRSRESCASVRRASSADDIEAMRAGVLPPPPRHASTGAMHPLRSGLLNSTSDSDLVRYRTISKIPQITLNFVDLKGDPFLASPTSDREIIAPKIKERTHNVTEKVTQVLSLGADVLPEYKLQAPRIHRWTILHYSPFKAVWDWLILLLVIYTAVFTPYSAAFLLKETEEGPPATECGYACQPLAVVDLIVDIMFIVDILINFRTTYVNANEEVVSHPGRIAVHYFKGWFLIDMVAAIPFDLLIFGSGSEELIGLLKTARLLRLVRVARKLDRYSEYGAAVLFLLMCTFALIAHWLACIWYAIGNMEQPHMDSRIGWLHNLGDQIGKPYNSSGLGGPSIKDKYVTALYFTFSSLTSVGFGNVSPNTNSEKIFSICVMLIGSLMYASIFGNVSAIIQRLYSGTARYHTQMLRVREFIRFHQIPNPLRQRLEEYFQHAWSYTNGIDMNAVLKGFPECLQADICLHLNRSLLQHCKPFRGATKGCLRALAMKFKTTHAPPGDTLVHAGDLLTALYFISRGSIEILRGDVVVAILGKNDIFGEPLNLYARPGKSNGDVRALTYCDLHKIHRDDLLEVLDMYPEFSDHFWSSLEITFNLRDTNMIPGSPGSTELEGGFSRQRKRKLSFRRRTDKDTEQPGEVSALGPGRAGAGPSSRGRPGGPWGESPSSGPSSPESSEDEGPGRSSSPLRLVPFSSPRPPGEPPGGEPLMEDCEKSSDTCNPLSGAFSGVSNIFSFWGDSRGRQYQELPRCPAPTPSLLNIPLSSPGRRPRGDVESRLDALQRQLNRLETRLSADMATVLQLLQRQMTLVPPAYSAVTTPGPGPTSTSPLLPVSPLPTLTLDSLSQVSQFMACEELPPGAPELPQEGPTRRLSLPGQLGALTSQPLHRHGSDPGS
Outline: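 hERG-U2OS cells plated overnight at 37 C, loaded with FluxOR II dye 1 h at RT in dark; after 10 min, thallium stimulus added. Fluorescence (480/540 nm) read kinetically for 2 min at 1 s intervals.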

[10] = target: Cytochrome P450 3A4 (Homo sapiens) (UniProt P08684); assay: Cytochrome P450 Family 3 Subfamily A Member 4 (CYP3A4) small molecule antagonists: luciferase reporter qHTS assay (AID 1671201); note: nearly all actives have a fitted effect of over 50% in size; note: potency is the fitted concentration of half-maximal effect
Cytochrome P450 3A4 (Homo sapiens), sequence (P08684 whole entry, looked up): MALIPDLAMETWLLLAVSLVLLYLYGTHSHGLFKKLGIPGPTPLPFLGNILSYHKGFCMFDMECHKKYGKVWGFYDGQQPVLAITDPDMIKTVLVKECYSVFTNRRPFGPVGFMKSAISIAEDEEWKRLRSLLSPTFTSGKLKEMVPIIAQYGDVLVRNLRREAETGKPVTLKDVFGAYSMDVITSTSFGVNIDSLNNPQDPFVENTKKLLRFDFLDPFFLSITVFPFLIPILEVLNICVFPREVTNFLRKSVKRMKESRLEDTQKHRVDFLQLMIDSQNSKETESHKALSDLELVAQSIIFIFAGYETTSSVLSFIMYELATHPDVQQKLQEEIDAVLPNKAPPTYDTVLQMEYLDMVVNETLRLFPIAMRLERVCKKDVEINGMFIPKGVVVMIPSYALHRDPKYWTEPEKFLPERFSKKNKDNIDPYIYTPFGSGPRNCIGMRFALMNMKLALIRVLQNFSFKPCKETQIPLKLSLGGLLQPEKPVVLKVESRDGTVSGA
Outline: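 P450-Glo CYP3A4 luminescent assay: compounds preincubated 10 min at room temperature with enzyme and proluciferin substrate, NADPH regeneration added, 1 h room-temperature reaction, stopped with luciferin detection reagent; luminescence read after 20 min. Ketoconazole positive control.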

[11] = target: Cytochrome P450 2C9 (Homo sapiens) (UniProt P11712); assay: Cytochrome P450 Family 2 Subfamily C Member 9 (CYP2C9) small molecule antagonists: luciferase reporter qHTS assay (AID 1671198); note: nearly all actives have a fitted effect of over 50% in size; note: potency is the fitted concentration of half-maximal effect
Cytochrome P450 2C9 (Homo sapiens), sequence (P11712 whole entry, looked up): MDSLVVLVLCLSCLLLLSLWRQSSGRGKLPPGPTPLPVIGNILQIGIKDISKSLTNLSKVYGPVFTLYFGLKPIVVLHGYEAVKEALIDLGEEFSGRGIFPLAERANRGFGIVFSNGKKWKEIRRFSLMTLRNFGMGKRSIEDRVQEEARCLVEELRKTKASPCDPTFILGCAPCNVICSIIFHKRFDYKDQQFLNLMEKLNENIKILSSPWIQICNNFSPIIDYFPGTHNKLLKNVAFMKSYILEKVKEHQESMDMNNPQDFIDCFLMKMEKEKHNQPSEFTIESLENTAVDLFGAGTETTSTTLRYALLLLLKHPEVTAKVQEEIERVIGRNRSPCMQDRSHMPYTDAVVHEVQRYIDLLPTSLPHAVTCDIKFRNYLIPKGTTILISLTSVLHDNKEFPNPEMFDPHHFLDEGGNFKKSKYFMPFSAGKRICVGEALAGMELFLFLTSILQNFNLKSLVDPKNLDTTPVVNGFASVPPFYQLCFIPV
Outline: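 P450-Glo proluciferin substrate with CYP2C9 enzyme; 10 min RT preincubation, then NADPH regeneration 1 h at 37C; luciferin detection reagent 20 min RT, luminescence in relative luminescence units.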

[12] = target: Nuclear receptor subfamily 1 group I member 2 (Rattus norvegicus) (UniProt Q9R1A7); assay: Rat pregnane X receptor (rPXR) activation by small molecules, qHTS assay (AID 1346983); details: rPXR luciferase reporter cells, One-Glo luminescence, 24 h; stronger effect = higher value; note: nearly all actives have a fitted effect of over 20% in size
Nuclear receptor subfamily 1 group I member 2 (Rattus norvegicus), sequence (Q9R1A7 whole entry, looked up): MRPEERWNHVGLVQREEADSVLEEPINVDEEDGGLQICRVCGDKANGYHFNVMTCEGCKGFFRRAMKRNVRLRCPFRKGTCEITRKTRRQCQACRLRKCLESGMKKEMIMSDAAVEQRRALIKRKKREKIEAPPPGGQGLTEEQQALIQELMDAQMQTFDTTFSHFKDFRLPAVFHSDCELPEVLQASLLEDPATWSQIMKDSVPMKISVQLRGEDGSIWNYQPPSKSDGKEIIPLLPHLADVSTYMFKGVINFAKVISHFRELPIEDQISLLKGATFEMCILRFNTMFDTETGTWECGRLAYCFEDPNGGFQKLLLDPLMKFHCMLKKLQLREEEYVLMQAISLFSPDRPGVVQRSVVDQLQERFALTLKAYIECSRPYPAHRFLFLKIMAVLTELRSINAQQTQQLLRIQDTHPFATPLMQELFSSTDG
Outline: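 Cell-based rPXR activation assay: rPXR cells, 2,000 per well, rested 5hr at 37 C, then exposed to compounds in DMSO for 24 hr at 37 C. Luciferase activity read by One-Glo luminescence after 30 min at room temperature.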

[13] = target: Nuclear receptor subfamily 1 group I member 2 (Homo sapiens) (UniProt O75469); assay: CYP3A4 induction through human pregnane X receptor (PXR) by small molecules, qHTS assay (AID 1346984); note: nearly all actives have a fitted effect of over 40% in size
Outline: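 Luminescence readout: luciferase signal after One-Glo (30 min, room temperature), following 3 h at 37C with 3uM final Luciferin-IPA P450 substrate. Cells were DPX-2 (HepG2, PXR/CYP3A4-luc co-transfected) dosed for 24 h.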

[14] = target: Nuclear receptor subfamily 1 group I member 2 (Homo sapiens) (UniProt O75469); assay: Human pregnane X receptor (PXR) activation by small molecules, qHTS assay (AID 1346985); note: nearly all actives have a fitted effect of over 40% in size
Outline: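 DPX-2 cells (HepG2 co-transfected with a PXR response element and a CYP3A4-promoter luciferase construct) were seeded at 2,000 per well, rested 5 hr at 37C, then exposed to DMSO-dissolved compounds for 24 hr. Activation was read as luciferase luminescence.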

SMILES | Potency [1] | Potency [2] | Potency [3] | Potency [4] | Potency [5] | Potency [6] | Potency [7] | Potency [8] | Potency [9] | Potency [10] | Potency [11] | max activation [12] | Potency [13] | Potency [14]
CCCOC(=O)c1cc(O)c(O)c(O)c1 | inactive | 48.3 µM (active) and 30.6 µM (active) | inactive | inactive | 27.3 µM (active) | 31.6 µM (active) and 35.6 µM (active) | 79.3 µM (active) and 56.4 µM (active) | 39.7 µM (active) and 39.9 µM (active) | inactive | inactive | – | – | – | –
CCC(=O)/C=C/C1C(C)=CCCC1(C)C (stereo not given) | inactive | inactive | inactive | inactive | 34.5 µM (active) | inactive | 44.9 µM (active) and 15.9 µM (active) | inactive and 25.2 µM (active) | inactive | 71.2 µM (active) and 20 µM (active) | 31.7 µM (active) | – | – | –
Nc1nc2ccccc2[nH]1 | inactive | inactive | inactive | inactive | inactive | 62.5 µM (active) | inactive | inactive | inactive | inactive | inactive | – | – | –
O=C(O)c1cccc(C(=O)O)c1 | inactive | inactive | inactive | inactive | inactive | inactive | inactive | – | inactive | inactive | inactive | – | – | –
CCCCCCCCCCCC[N+](C)(C)C | inactive | 68.4 µM (active) | inactive | inactive | 24.3 µM (active) and 61.1 µM (active) | 3.55 µM (active) and 3.56 µM (active) and 2.24 µM (active) | inactive and 79.6 µM (active) | inactive | 21.9 µM (active) | inactive | inactive | – | – | –
CCCCC/C=C/CC1CC(=O)OC1=O (stereo not given) | – | – | inactive | inactive | inactive | inactive | – | 28.3 µM (active) | inactive | inactive | inactive | – | – | –
CC(C)C(=O)c1c(C(C)C)nn2ccccc12 | inactive | inactive | inactive | – | 26.6 µM (active) | inactive | inactive | 2.57 µM (active) | inactive | inactive | inactive | – | – | –
O=C(O)c1cc(Cl)cc(Cl)c1 | inactive | inactive | inactive | inactive | inactive | 35.4 µM (active) | inactive | – | inactive | inactive | – | – | – | –
CCN(CC)c1ccc2c(C)cc(=O)oc2c1 | – | – | inactive | – | 54.9 µM (active) and 48.6 µM (active) | inactive | 40.2 µM (active) and 31.7 µM (active) | 2.02 µM (active) and 2.83 µM (active) | inactive | 20.2 µM (active) and 31.7 µM (active) | inactive | – | – | –
CCCCCCCCCCCCCC[P+](CCCC)(CCCC)CCCC | – | 2.42 µM (active) and 7.7 µM (active) | inactive | 54.2 µM (active) | 2.16 µM (active) and 6.86 µM (active) | 223 nM (active) and 399 nM (active) | 56.1 µM (active) and 39.9 µM (active) | 70.6 µM (active) and 79.6 µM (active) | 194 nM (active) and 275 nM (active) | inactive | 28.1 µM (active) and 50.2 µM (active) | – | – | –
c1ccc2n[nH]nc2c1 | – | inactive | inactive | inactive | inactive | inactive | inactive | inactive | inactive | inactive | inactive | – | – | –
Cc1occc(=O)c1OC(=O)C(C)C | inactive | inactive | inactive | inactive | inactive | inactive | inactive | inactive | inactive | inactive | inactive | – | – | –
COc1cc(C(=S)N2CCOCC2)ccc1O | – | inactive | inactive | inactive | inactive | inactive | – | inactive | inactive | inactive | inactive | -1.33% (inactive) | inactive | inactive
OCC(CO)N[C@H]1C[C@](O)(CO)[C@@H](O)[C@H](O)[C@H]1O | – | inactive | inactive | inactive | inactive | inactive | inactive | inactive | inactive | inactive | inactive | -3.54% (inactive) | inactive | inactive
CC(C)(C)NC(=O)[C@@H]1CN(Cc2cccnc2)CCN1C[C@@H](O)C[C@@H](Cc1ccccc1)C(=O)N[C@H]1c2ccccc2C[C@H]1O | inactive | inactive | inactive | inactive | – | – | – | – | inactive | – | – | 4.92% (inactive) | – | –

Source: PubChem BioAssay (Tox21)
